# Screening results deposited in PubChem BioAssay by several laboratories.
# Sampled rows, rich in hits. Any-hit rate of the full collection: about 5.4%.
# CSC inhib: blocks cancer stem cells; cancer stem cell-like cells viability, luminescence; inhibition, % at 7.5 µM; actives 1.1% (n = 300,000); in the data active means inhibition above about 75%; inconclusive means no clear call, values can overlap the other calls; tested in HMLE shEcad cells
# Beta cell apopt: blocks beta cell apoptosis. INS-1E cytokine-induced death, ATP luminescence, 48 h; percent of positive-control rescue, neutral wells zero. AID 435005. protection from apoptosis, % (concentration not given with the values). actives 0.8% (n = 300,000);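 active means Every replicate reaches about 75%, or at least half do and their mean reaches it too, limit read from the data; inconclusive means At least half of replicates reach the limit but their mean does not; inactive means Under half of replicates reach the limit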;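 further: higher means more ATP so stronger rescue from cytokine killing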
# SKKanGAS inh: SKKanGAS growth inhibition. S. pyogenes SKKanGAS, kanamycin growth, BacTiter-Glo, 6 h. inhibition, % at 7.5 µM. actives 1.3% (n = 300,000). AID 1662;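 active means mean replicate score, as percent of positive control median, at least 50; inconclusive means mean below 50 but one replicate at or above 50; inactive means mean and every replicate below 50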;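 further: strain carries kanamycin resistance gene driven by streptokinase promoter and grows in 40 µg/ml kanamycin; loss of luminescence reflects streptokinase promoter inhibition or plain growth inhibition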
# Calb FLC: C. albicans growth modulation with fluconazole; actives 0.57% (n = 300,000); growth inhibition, % (no concentration beside the values); C. albicans CaCi-2 (fluconazole-resistant clinical isolate) + fluconazole, Alamar Blue growth, 48 h; AID 1979;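 active means growth inhibition above about 58% in most replicates, limit read from the data, passing the limit was not always enough; inconclusive means exactly half the replicates above a set limit; inactive means most replicates below a set limit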;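 further: all wells also contain fluconazole at 8 µg/ml as a sub-toxic cotreatment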
# MPTP block: inhibitors of mitochondrial permeability transition pore; isolated mouse mitochondria, Ca2+ swelling absorbance, 30 min; inhibition, % at 10 µM; AID 602449; actives 1.4% (n = 360,000);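 active means inhibition of 50% or more, scaled per plate between neutral and stimulator controls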
# Mdm2-MdmX inh: disrupts the human Mdm2-MdmX interaction; SaOS-2 split-luciferase Mdm2/MdmX complementation, luminescence; inhibition, % at 8 µM; actives 3% (n = 330,000);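 active means inhibition of at least 50% at 8 µM in the primary screen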
# Target sequence (O15151 whole entry, looked up): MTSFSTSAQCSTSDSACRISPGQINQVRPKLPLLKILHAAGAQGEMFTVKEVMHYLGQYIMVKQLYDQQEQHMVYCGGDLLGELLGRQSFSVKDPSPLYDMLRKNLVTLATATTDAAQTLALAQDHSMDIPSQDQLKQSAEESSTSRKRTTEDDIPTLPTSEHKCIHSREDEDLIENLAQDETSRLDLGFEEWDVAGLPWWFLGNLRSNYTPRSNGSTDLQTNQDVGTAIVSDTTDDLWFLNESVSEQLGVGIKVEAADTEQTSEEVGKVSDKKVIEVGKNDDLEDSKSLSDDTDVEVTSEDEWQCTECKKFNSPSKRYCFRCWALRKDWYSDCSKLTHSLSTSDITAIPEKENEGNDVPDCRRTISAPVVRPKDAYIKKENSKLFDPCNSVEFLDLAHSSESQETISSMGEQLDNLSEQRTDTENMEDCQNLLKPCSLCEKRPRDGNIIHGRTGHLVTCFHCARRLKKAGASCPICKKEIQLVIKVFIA
# Target sequence (Q00987 whole entry, looked up): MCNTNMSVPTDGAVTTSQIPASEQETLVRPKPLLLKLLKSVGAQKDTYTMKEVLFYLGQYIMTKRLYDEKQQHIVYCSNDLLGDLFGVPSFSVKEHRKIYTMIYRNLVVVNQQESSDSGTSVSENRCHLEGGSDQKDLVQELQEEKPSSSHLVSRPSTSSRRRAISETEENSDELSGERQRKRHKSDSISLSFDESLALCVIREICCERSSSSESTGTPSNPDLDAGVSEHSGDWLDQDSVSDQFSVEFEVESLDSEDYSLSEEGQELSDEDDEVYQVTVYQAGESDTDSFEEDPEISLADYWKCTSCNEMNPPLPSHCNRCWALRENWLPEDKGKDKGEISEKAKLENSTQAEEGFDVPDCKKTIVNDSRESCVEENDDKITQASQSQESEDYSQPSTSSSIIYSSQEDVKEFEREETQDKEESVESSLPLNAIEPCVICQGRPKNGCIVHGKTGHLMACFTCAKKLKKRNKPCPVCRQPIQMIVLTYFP
# Mdm2-MdmX conf: confirmation of human Mdm2/MdmX interaction inhibitors. shares compounds with Mdm2-MdmX inh. Mdm2-MdmX binding, luminescent assay. inhibition, % at 8 µM. actives 55% (n = 10,000). AID 489028; in the data active means inhibition above about 40%
# Full FLuc ctr: counter-screen for Mdm2/MdmX inhibitors: full-length luciferase; shares compounds with Mdm2-MdmX inh; SaOS-2 full-length luciferase counterscreen, luminescence; inhibition, % at 8 µM; actives 77% (n = 6,200); AID 504607;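 active means mean inhibition at 8 µM reaching about 37%, which flags the compound as non-specific, limit read from the data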;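 further: p53-null SaOS-2 cells with luciferase driven by a doxycycline-inducible promoter; compound on cells about two nights before reading with doxycycline added after day one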
# Numbers stand for hits; i = inactive; ? = inconclusive; nt = no result shown; ! = not active in a repeat.
SMILES,CSC inhib,Beta cell apopt,SKKanGAS inh,Calb FLC,MPTP block,Mdm2-MdmX inh,Mdm2-MdmX conf,Full FLuc ctr
O=C(C1COc2ccccc2O1)N1CCc2ccccc2C1 (stereo unspecified),i,nt,i,i,i,i,nt,nt
CC(=O)NC(c1cccc([N+](=O)[O-])c1)c1ccc2cccnc2c1O (stereo unspecified),102,97,60,i,i,77,81,i
Cc1sc2nc(CN(C(=O)c3cccs3)C3CCCC3)[nH]c(=O)c2c1C,i,i,i,i,i,i,nt,nt
COc1ccccc1NC(=O)c1sc2ncn(Cc3ccc(C)cc3)c(=O)c2c1C,i,i,i,i,i,54.8,i,nt
COCCNc1nc(NCc2cccc(OC)c2OC)c2sccc2n1,nt,nt,nt,nt,i,nt,nt,nt
O=C(NCc1cccnc1)c1c(O)c2cccc3c2n(c1=O)CCC3,i,i,i,i,i,71,45,i
CN(CC(=O)Nc1ccc(Cl)c(C(F)(F)F)c1)C(=O)COC(=O)C1CC2CCCC(C1)C2=O (stereo unspecified),nt,i,nt,nt,i,i,nt,nt
CCOC(=O)c1sc2nc(CSc3ccccc3)nc(NCCN(C)C)c2c1C,i,i,i,i,i,51,i,nt
O=C(O)c1ccccc1C(=O)Nc1ccc(-n2ccc(C(F)(F)F)n2)cc1,i,i,i,i,i,i,nt,nt
CCOC(=O)C(=O)NNc1cccc(C)c1C,i,i,i,i,i,i,nt,nt
CC[C@]12c3[nH]c4cc(-c5ccco5)ccc4c3CCN1C(=O)[C@@H](CC(=O)NCC13CC4CC(CC(C4)C1)C3)C[C@@H]2C(=O)N1CCN(C(=O)C2CC2)CC1,nt,nt,nt,nt,i,78,i,nt
Cc1ccc(NC(=O)Cc2ccc(Cl)cc2)nc1,i,i,i,i,i,i,nt,nt
CS(=O)(=O)Nc1ccc(S(=O)(=O)Nc2nccs2)cc1,i,i,i,nt,i,i,nt,nt
Cc1ccc(/C=C/S(=O)(=O)NCc2ccc(F)cc2)cc1,i,i,i,i,i,i,nt,nt
C=C(C)[C@@H]1CC[C@]2(C(=O)O)CC[C@]3(C)C(CCC4[C@@]5(C)CC[C@H](O)C(C)(C)C5CC[C@]43C)C12 (stereo partly specified),94,i,i,i,i,94,i,nt
Cc1cccc(NC(=O)c2nc[nH]c2C(=O)NCCCCNC(=O)c2[nH]cnc2C(=O)Nc2cccc(C)c2)c1,i,i,nt,nt,i,75,i,nt
COc1ccc2c3c(cccc13)C(=O)N(O)C2=O,i,i,i,i,i,nt,nt,nt
CC(C)C(=O)Nc1nnc(S(=O)(=O)N2c3ccccc3CC2C)s1 (stereo unspecified),i,i,i,i,i,i,nt,nt
CN(C(=O)c1ccncc1)C1CCS(=O)(=O)C1 (stereo unspecified),i,i,i,i,i,i,nt,nt
O=c1[nH]c(NCc2ccccc2)nc2c1CCC2,i,i,i,i,i,i,nt,nt
COC(=O)[C@]1(Cc2ccccc2)N[C@H](c2ccc(-c3cccc(Cl)c3)c(OC)c2)[C@@H]2C(=O)N(C)C(=O)[C@@H]21,nt,nt,nt,nt,i,nt,nt,nt
CCCCOc1ccc(CSC(CC(=O)O)C(=O)O)cc1 (stereo unspecified),i,i,i,i,i,i,nt,nt
Cn1c(SCC(=O)Nc2cc(Cl)cc(Cl)c2)nnc1-c1ccc2nonc2c1,i,i,i,i,i,70.7,i,nt
CCOC(=O)C1C(=O)Oc2ccc3ccccc3c2C1C1CCOC1=O (stereo unspecified),i,i,i,i,i,i,nt,nt
O=C(COC(=O)Cc1cccs1)Nc1cccc(S(=O)(=O)N2CCOCC2)c1,i,nt,i,i,i,i,nt,nt
SMILES,CSC inhib,Beta cell apopt,SKKanGAS inh,Calb FLC,MPTP block,Mdm2-MdmX inh,Mdm2-MdmX conf,Full FLuc ctr
CCOc1ccc(C(=O)/C=C/c2cc(OC)c(OC)c(OC)c2)cc1,i,i,i,i,i,63,55,49
CCOC(=O)[C@@H]1[C@H]2COc3ccccc3[C@H]2N2C(=O)N(c3cccc(Cl)c3)C(=O)[C@@]12C,i,i,i,i,i,i,nt,nt
CN(C)CCn1c(=O)n(Cc2ccccc2)c(=O)c2c3c(sc21)CCCCC3,i,i,i,i,i,i,nt,nt
O=C(N/N=C/c1ccccn1)c1cc(-c2ccc(Br)cc2)nc2ccccc12,i,i,107,i,i,84,i,46
O=C(NNC(=O)C(c1ccccc1)c1ccccc1)c1ccccn1,i,i,i,i,i,66,66,42
CCCCOc1ccc(C(=O)NCC(=O)NCc2ccccn2)cc1,i,i,i,i,i,i,nt,nt
CCOC(=O)c1[nH]c2ccc(F)cc2c1NC(=O)CN1CCN(C/C=C/c2ccccc2)CC1,i,i,i,i,i,56.6,i,nt
CCOc1ccccc1N1CC(O)=C(c2nc3ccccc3s2)C1=N,i,i,i,i,i,56.8,57.5,57.8
COc1ccc(N=C2NC(=O)/C(=C/c3ccc(O)c(OC)c3)S2)cc1,i,i,i,i,i,i,nt,nt
COc1cc(OC)c(C(=O)O/N=C(\N)c2ccc(C)cc2)cc1OC,i,i,i,i,i,69,43,104
CCCCC1CCC(C(=O)N(CC(C)C)c2c(N)n(Cc3ccccc3)c(=O)[nH]c2=O)CC1 (stereo unspecified),90.8,84.6,i,nt,nt,96.9,i,nt
CC1CCC(=NNC(=O)Cc2cccn2C)CC1 (stereo unspecified),i,i,i,i,i,i,nt,nt
COc1ccc(NC(=O)c2ccccc2NC(=O)CSc2ccc(Cl)cc2)cc1,i,i,i,i,i,84,43,71
COc1ccccc1N1CCN(C(=O)c2ccc3c(Cl)c4c(nc3c2)CCCC4)CC1,i,i,i,i,i,64,i,nt
CC1=NNC(=O)C1CCC(=O)N/N=C/c1ccc(Cl)cc1 (stereo unspecified),i,i,i,i,i,i,nt,nt
COc1ccc([C@H]2C[C@@H](n3cc(C4CC4)nn3)[C@H](O)CN2C(=O)c2cccs2)cc1,nt,nt,nt,nt,i,nt,nt,nt
CC(C)[C@H](NC(=O)c1ccc(C(C)(C)C)cc1)C(=O)N1CCN(Cc2ccc3c(c2)OCO3)CC1,nt,i,nt,nt,i,52,i,55
Cn1c(/C=C/c2ccc(Cl)cc2)c([N+](=O)[O-])c(=O)n(C)c1=O,i,i,i,i,i,64,44,37
O=C(Nc1ccccc1N1CCOCC1)c1ccc2c(c1)OCO2,i,i,i,i,i,i,nt,nt
O=C(Cc1coc2ccc3ccccc3c12)Nc1nnc(C2CC2)s1,i,i,i,i,i,73.9,82.7,37.9
COc1cccc(N2CCN(c3ccc4nnc(CCC(=O)N5CCC(C)CC5)n4n3)CC2)c1,i,i,i,i,i,i,nt,nt
COc1ccc(-n2c(N)c(C(=O)Nc3c(C)n(C)n(-c4ccccc4)c3=O)c3nc4ccccc4nc32)cc1,i,i,i,i,i,i,nt,nt
COc1ccc(-c2nn3c(-c4ccccc4)nnc3s2)cc1,i,i,i,i,i,i,nt,nt
O=C(Nc1ccccc1SCC1CSc2nc3ccccc3c(=O)n21)c1cccc(Cl)c1 (stereo unspecified),i,i,i,i,i,77.2,55.0,42.6
COc1ccc(C(=O)c2no[n+]([O-])c2C(=O)c2ccc(OC)cc2)cc1,i,i,i,i,i,62,i,nt
O=C(Cc1c[nH]c2ccccc12)Nc1nnc(C2CC2)s1,i,i,i,i,i,78.5,65.2,84.4
